Gli-Sufu block: Gli-Sufu pathway antagonists, primary screen, luciferase luminescence, Sufu-KO-LIGHT cells, uHTS; Sufu-KO-LIGHT fibroblasts, Gli luciferase reporter luminescence; AID 588413, 2011; inhibition, % at 5 µM; hit rate 0.74% among 340,000;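 active = inhibition above about 55%, limit read from the data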
Jurkat NFkB inh: inhibitors of induced NF-kB luciferase reporter, primary screen, TCR NF-kB activation inhibitor project, cell-based, luminescence, uHTS; hit rate 0.53% among 330,000; inhibition, % at 4 µM; Jurkat, PMA/ionomycin-induced NF-kB luciferase reporter; in the data active = inhibition above about 50%
697 NFkB inh: inhibitors of PMA/ionomycin-induced NF-kB reporter, 697 cells, primary screen, B-cell NF-kB inhibitor project, cell-based, luminescence, uHTS. inhibition, % at 4 µM. 697 B-cell NF-kB luciferase reporter, 16 h. hit rate 0.33% among 330,000; in the data active = inhibition above about 35%
Mdm2-MdmX inh: inhibitors of human Mdm2-MdmX association, primary screen, cell-based, luminescence, split luciferase, SaOS-2, uHTS. Protein Mdm4 (Homo sapiens) + E3 ubiquitin-protein ligase Mdm2 (Homo sapiens), …. SaOS-2 split-luciferase Mdm2/MdmX complementation. inhibition, % at 8 µM. hit rate 3% among 330,000;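 active = inhibition of at least 50% at 8 µM in the primary screen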
Shn3 inh set2: reduction of Shn3 3'UTR firefly luciferase signal, primary screen, Schnurri-3 inhibitor project, cell-based, Clone20 osteoblasts, set 2; hit rate 0.52% among 360,000; Clone20 osteoblast Shn3 3'UTR firefly luciferase, 24 h; inhibition, % at 12.5 µM; AID 588674, 2011;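 active = mean inhibition of at least 75% with every replicate also reaching 75%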
Jurkat NFkB conf: PMA/ionomycin-induced NF-kB reporter inhibitors, Jurkat retest, confirmation, T-cell NF-kB inhibitor project, cell-based, luminescence, single concentration | hit rate 27% among 2,700 | inhibition, % at 4 µM | shares compounds with Jurkat NFkB inh | Jurkat NF-kB luciferase, 16 h;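 active = inhibition reaching about 45% at 4 µM in either replicate, limit read from the data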
Of the large screens only hits and unclear results are named; the others gave an inactive call (follow-up assays come after a bar, where shown). An excerpt weighted towards active compounds, which were near 3.8% of everything screened.

CC1=C(C(=O)N(C)C)CC(CC(=O)NC2CC2)C(=O)N1Cc1ccccc1 (centres undefined)	none (no result: Gli-Sufu block, Jurkat NFkB inh, 697 NFkB inh, Mdm2-MdmX inh)
COC(=O)CSc1nc(-c2cccs2)ccc1C#N	none | Jurkat NFkB conf inactive
Cc1noc(C)c1COc1ccc(C(=O)NNC(=O)c2ccccc2)cc1	Jurkat NFkB inh 63 | Jurkat NFkB conf inactive
O=C(O)COc1ccccc1/C=N/NC(=O)CNC(=O)c1ccco1	none
Cc1cc(-c2n[nH]c(=S)n2/N=C/C(Cl)=C/c2ccccc2)n[nH]1	none
O=C(NCCc1ccccc1)C(=O)NCC1CCCN1S(=O)(=O)c1ccccc1 (centres undefined)	Jurkat NFkB inh 56 | Jurkat NFkB conf inactive
COC(=O)c1nc(NC(=O)c2cc(OC)c(OC)c(OC)c2)n[nH]1	none
Cc1nc2ccc(NC(=O)c3cc(Cl)ccn3)cc2s1	none | Jurkat NFkB conf inactive
CCC(c1c(C)n(C)n(-c2ccccc2)c1=O)c1c(C)n(C)n(-c2ccccc2)c1=O	none
CC1(C)Cc2c(cnn2-c2ccc(F)cc2)C(NC(=O)CN2CCCC2=O)C1 (centres undefined)	none
CCOc1ccc(NC(=O)CSc2nc3ccsc3c(=O)n2Cc2ccc(C(=O)O)cc2)cc1	none (no result: Gli-Sufu block, Jurkat NFkB inh, 697 NFkB inh, Mdm2-MdmX inh)
CSc1nc(N)nc2c1ncn2Cc1ccccc1	none (no result: Jurkat NFkB inh, 697 NFkB inh, Mdm2-MdmX inh)
O=C(CCC(=O)N1CCOc2ccc(Cl)cc21)NCCCN1CCN(c2ccccc2F)CC1	none
CC(C)CCN1CCC[C@]2(N[C@H](c3ccc(C(F)(F)F)cc3)[C@@H]3C(=O)N(Cc4ccccc4)C(=O)[C@@H]32)C1=O	none (no result: Gli-Sufu block, Jurkat NFkB inh, 697 NFkB inh, Mdm2-MdmX inh)
O=[N+]([O-])c1ccc(N2CCN(Cc3ccc(Br)o3)CC2)cc1	Jurkat NFkB inh 52 | Jurkat NFkB conf inactive
CC1(C)CC(NNCCC#N)=CC(=[N+]2CCCC2)C1	none
COc1ccc(N2CCN(C3CCCN(C(=O)CN4CCCC4=O)C3)CC2)cc1 (centres undefined)	none
CCCn1cc(S(=O)(=O)c2ccccc2)c(=O)c2cc(F)c(N3CCN(C)CC3)cc21	none
O=C(O)CCn1nnc(-c2cccs2)n1	none
Cc1ccc2c(Cl)c(C(=O)NCC3CCCO3)sc2c1 (centres undefined)	none | Jurkat NFkB conf inactive
O=C(NCc1ccccc1)c1ccc(C(=O)NCc2ccccc2)cc1	none (no result: Jurkat NFkB inh, 697 NFkB inh, Mdm2-MdmX inh)
CCOC(=O)c1ccc(NC(=O)c2nc[nH]c2C(=O)NCCCCNC(=O)c2[nH]cnc2C(=O)Nc2ccc(C(=O)OCC)cc2)cc1	Jurkat NFkB inh 67 | Jurkat NFkB conf inactive
C[C@H]1CN([C@@H](C)CO)C(=O)CCCn2nncc2CO[C@@H]1CN(C)S(=O)(=O)c1ccc(-c2ccccc2)cc1	none (no result: Gli-Sufu block, Jurkat NFkB inh, 697 NFkB inh, Mdm2-MdmX inh)
COc1ccc(N2CC(C(=O)Nc3ccccc3N3CCCC3)CC2=O)c(OC)c1 (centres undefined)	Jurkat NFkB inh 58 | Jurkat NFkB conf inactive
COc1ccc(NC(=O)CN(C)C(=O)/C=C/c2ccc(S(=O)(=O)N3CCCCCC3)cc2)cc1	none
Oc1c(N=Nc2nn[nH]n2)ccc2ccccc12	none (no result: Gli-Sufu block, Jurkat NFkB inh, 697 NFkB inh, Mdm2-MdmX inh)
Cc1ccc(C)c(C(=O)CSc2nnc(C)s2)c1	none
O=C1NC(Cc2ccccc2)c2nc3cc(Cl)ccc3c(=O)n2-c2ccccc21 (centres undefined)	none (no result: Gli-Sufu block, Shn3 inh set2)
Cc1ccc(C)c(S(=O)(=O)NCc2ccncc2)c1	none
COc1ccc(Nc2nc(N3CCCC3)c3ccccc3n2)cc1	Jurkat NFkB inh 58, Shn3 inh set2 87 | Jurkat NFkB conf inactive
CCc1cc(C(=O)NC2CCCc3c2cnn3-c2cccc(C)c2C)n(C)n1 (centres undefined)	Gli-Sufu block 83, Jurkat NFkB inh 79 (no result: Shn3 inh set2) | Jurkat NFkB conf 76
COc1ccc(-c2nc3ccc(C)cn3c2CC2CCCCC2)cc1OC	none (no result: Gli-Sufu block, Jurkat NFkB inh, 697 NFkB inh, Mdm2-MdmX inh)
Cc1cc(Sc2ccc([N+](=O)[O-])cn2)ccc1Br	Jurkat NFkB inh 62 | Jurkat NFkB conf inactive
COc1ccc2c(c1)[nH]c1c(N3CCN(Cc4ccc5c(c4)OCO5)CC3)ncnc12	Jurkat NFkB inh 52 | Jurkat NFkB conf 58
Cc1ccc(CNC(=O)COc2ccc(C)nc2[N+](=O)[O-])cc1	Jurkat NFkB inh 87 | Jurkat NFkB conf inactive
CC(C)CC1NC(=O)N(CC(=O)N(C)C2CCCCC2)C1=O (centres undefined)	none
O=C(Nc1nc2c(s1)CCCC2)c1ccc2ncsc2c1	none | Jurkat NFkB conf inactive

Compound activity from PubChem BioAssay.
